# Source: PubChem BioAssay AID1159580 (chemical genetic matrix, 2015)
# “And” between values parts separate entries of the source, which are not always exact repeats. Identical values can stand only once. The campaign covered roughly 5,500 compounds. About 2,000 (36%) were called active. About 18% were inconclusive and are not listed. The list shows a part of the results. Values without a mark were called inactive. Cut-off read from the data, not from the text of the source: active = normalized growth mostly below about 0.91 (no sharp cut-off); inconclusive = no clear call, values can overlap the other calls; inactive = mostly above about 0.92.
# Assay: chemical genetic growth profiling, strain panel (AID 1159580);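 note: tested at 20 µM; growth read once vehicle control cultures reached saturation at 30 °C; 1 = growth at the plate median or of vehicle wells; lower values mean less growth of the strain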
# Conditions: S. cerevisiae deletion strains, growth OD
compound,measurement,setting,value
Nc1c2ccccc2nc2ccccc12 (tested in a mixture with another compound),normalized growth,"locus YAL013W, strain DEP1, stronger effect = lower value",0.822 (active)
same,normalized growth,"locus YAL021C, strain ccr4, stronger effect = lower value",0.67 (active)
same,normalized growth,"locus YAL026C, strain drs2, stronger effect = lower value",0.541 (active)
same,normalized growth,"locus YAL030W, strain snc1, stronger effect = lower value",0.679 (active)
same,normalized growth,"locus YBL061C, strain skt5, stronger effect = lower value",0.795 (active)
same,normalized growth,"locus YBR009C, strain hhf1, stronger effect = lower value",0.495 (active)
same,normalized growth,"locus YBR021W, strain FUR4, stronger effect = lower value",0.985
same,normalized growth,"locus YBR023C, strain chs3, stronger effect = lower value",0.751 (active)
same,normalized growth,"locus YBR171W, strain sec66, stronger effect = lower value",0.964
same,normalized growth,"locus YBR229C, strain ROT2, stronger effect = lower value",0.976
same,normalized growth,"locus YBR231C, strain swc5, stronger effect = lower value",0.677 (active)
same,normalized growth,"locus YBR279W, strain paf1, stronger effect = lower value",0.555 (active)
same,normalized growth,"locus YCL011C, strain gbp2, stronger effect = lower value",0.704 (active)
same,normalized growth,"locus YCL016C, strain dcc1, stronger effect = lower value",0.467 (active)
same,normalized growth,"locus YCL029C, strain bik1, stronger effect = lower value",0.485 (active)
same,normalized growth,"locus YCL061C, strain MRC1, stronger effect = lower value",0.842 (active)
same,normalized growth,"locus YCL069W, strain vba3, stronger effect = lower value",0.777 (active)
same,normalized growth,"locus YCR088W, strain abp1, stronger effect = lower value",0.682 (active)
same,normalized growth,"locus YDL005C, strain med2, stronger effect = lower value",0.801 (active)
same,normalized growth,"locus YDL035C, strain GPR1, stronger effect = lower value",0.507 (active)
same,normalized growth,"locus YDL040C, strain nat1, stronger effect = lower value",0.875 (active)
same,normalized growth,"locus YDL074C, strain BRE1, stronger effect = lower value",0.498 (active)
same,normalized growth,"locus YDL101C, strain DUN1, stronger effect = lower value",0.76 (active)
same,normalized growth,"locus YDL134C, strain PPH21, stronger effect = lower value",0.629 (active)
same,normalized growth,"locus YDL185W, strain tfp1, stronger effect = lower value",0.998
same,normalized growth,"locus YDL192W, strain arf1, stronger effect = lower value",0.691 (active)
same,normalized growth,"locus YDR001C, strain nth1, stronger effect = lower value",0.956
same,normalized growth,"locus YDR069C, strain doa4, stronger effect = lower value",0.519 (active)
same,normalized growth,"locus YDR101C, strain arx1, stronger effect = lower value",0.593 (active)
same,normalized growth,"locus YDR137W, strain rgp1, stronger effect = lower value",0.572 (active)
same,normalized growth,"locus YDR150W, strain NUM1, stronger effect = lower value",0.883 (active)
same,normalized growth,"locus YDR159W, strain sac3, stronger effect = lower value",0.773 (active)
same,normalized growth,"locus YDR162C, strain NBP2, stronger effect = lower value",0.718 (active)
same,normalized growth,"locus YDR297W, strain sur2, stronger effect = lower value",0.749 (active)
same,normalized growth,"locus YDR318W, strain mcm21, stronger effect = lower value",0.655 (active)
same,normalized growth,"locus YDR334W, strain swr1, stronger effect = lower value",0.943
same,normalized growth,"locus YDR335W, strain msn5, stronger effect = lower value",0.807 (active)
same,normalized growth,"locus YDR388W, stronger effect = lower value",0.406 (active)
same,normalized growth,"locus YDR392W, strain spt3, stronger effect = lower value",0.6 (active)
same,normalized growth,"locus YDR502C, strain sam2, stronger effect = lower value",0.606 (active)
same,normalized growth,"locus YEL003W, strain gim4, stronger effect = lower value",0.665 (active)
same,normalized growth,"locus YEL037C, strain rad23, stronger effect = lower value",0.763 (active)
same,normalized growth,"locus YEL061C, strain CIN8 (second series), stronger effect = lower value",0.887 (active)
same,normalized growth,"locus YEL061C, strain CIN8, stronger effect = lower value",0.838 (active)
same,normalized growth,"locus YER015W, strain faa2, stronger effect = lower value",0.821 (active)
same,normalized growth,"locus YER016W, strain bim1, stronger effect = lower value",0.686 (active)
same,normalized growth,"locus YER110C, stronger effect = lower value",0.996
same,normalized growth,"locus YER111C, strain swi4, stronger effect = lower value",0.904 (active)
same,normalized growth,"locus YER155C, strain BEM2 (second series), stronger effect = lower value",0.774 (active)
same,normalized growth,"locus YER155C, strain BEM2, stronger effect = lower value",0.89 (active)
same,normalized growth,"locus YER167W, strain BCK2, stronger effect = lower value",0.58 (active)
same,normalized growth,"locus YFR010W, strain ubp6, stronger effect = lower value",0.627 (active)
same,normalized growth,"locus YGL078C, strain dbp3, stronger effect = lower value",0.778 (active)
same,normalized growth,"locus YGL086W, strain mad1, stronger effect = lower value",0.618 (active)
same,normalized growth,"locus YGL167C, strain pmr1, stronger effect = lower value",0.927
same,normalized growth,"locus YGL173C, strain kem1, stronger effect = lower value",0.656 (active)
same,normalized growth,"locus YGL227W, strain vid30, stronger effect = lower value",0.836 (active)
same,normalized growth,"locus YGL240W, strain doc1, stronger effect = lower value",0.874 (active)
same,normalized growth,"locus YGL248W, strain PDE1, stronger effect = lower value",0.559 (active)
same,normalized growth,"locus YGL253W, strain hxk2, stronger effect = lower value",0.582 (active)
same,normalized growth,"locus YGR078C, strain PAC10, stronger effect = lower value",0.703 (active)
same,normalized growth,"locus YGR135W, strain pre9, stronger effect = lower value",0.704 (active)
same,normalized growth,"locus YGR229C, strain SMI1, stronger effect = lower value",0.68 (active)
same,normalized growth,"locus YGR252W, strain gcn5, stronger effect = lower value",0.461 (active)
same,normalized growth,"locus YHR013C, strain ard1, stronger effect = lower value",0.494 (active)
same,normalized growth,"locus YHR027C, strain rpn1, stronger effect = lower value",0.853 (active)
same,normalized growth,"locus YHR030C, strain SLT2, stronger effect = lower value",0.749 (active) and 0.474 (active)
same,normalized growth,"locus YHR079C, strain IRE1 (second series), stronger effect = lower value",0.531 (active)
same,normalized growth,"locus YHR079C, strain IRE1, stronger effect = lower value",0.484 (active)
same,normalized growth,"locus YHR129C, strain ARP1, stronger effect = lower value",0.781 (active)
same,normalized growth,"locus YHR142W, strain chs7, stronger effect = lower value",0.729 (active)
same,normalized growth,"locus YHR200W, strain rpn10, stronger effect = lower value",0.735 (active)
same,normalized growth,"locus YIL066C, strain RNR3, stronger effect = lower value",0.775 (active)
same,normalized growth,"locus YIL073C, strain SPO22, stronger effect = lower value",0.535 (active)
same,normalized growth,"locus YIL125W, strain kgd1, stronger effect = lower value",0.9 (active)
same,normalized growth,"locus YIR030C, strain dcg1, stronger effect = lower value",0.575 (active)
same,normalized growth,"locus YJL092W, strain hpr5, stronger effect = lower value",0.802 (active)
same,normalized growth,"locus YJL095W, strain BCK1 (second series), stronger effect = lower value",0.766 (active)
same,normalized growth,"locus YJL095W, strain BCK1, stronger effect = lower value",0.474 (active) and 0.436 (active)
same,normalized growth,"locus YJL115W, strain asf1, stronger effect = lower value",0.849 (active)
same,normalized growth,"locus YJL129C, strain trk1, stronger effect = lower value",1.02
same,normalized growth,"locus YJL134W, strain LCB3, stronger effect = lower value",0.982
same,normalized growth,"locus YJL154C, strain vps35, stronger effect = lower value",0.859 (active)
same,normalized growth,"locus YJL164C, strain tpk1, stronger effect = lower value",0.562 (active)
same,normalized growth,"locus YJL166W, strain qcr8, stronger effect = lower value",0.693 (active)
same,normalized growth,"locus YJL168C, strain set2, stronger effect = lower value",0.946
same,normalized growth,"locus YJL187C, strain SWE1 (second series), stronger effect = lower value",0.565 (active)
same,normalized growth,"locus YJL187C, strain SWE1, stronger effect = lower value",0.813 (active)
same,normalized growth,"locus YJR043C, strain POL32, stronger effect = lower value",0.686 (active)
same,normalized growth,"locus YJR066W, strain TOR1, stronger effect = lower value",0.397 (active)
same,normalized growth,"locus YJR075W, strain HOC1, stronger effect = lower value",0.505 (active)
